Active and inactive are the calls of the source.
Legend:
[1] = system: Plasmodium falciparum Sir2 (PF13_0152, Sir2A); assay: Plasmodium falciparum Sir2A binding compounds – biochemical, small-molecule microarray, 635 nm fluorescence, primary screen (AID 1098); conditions: fluorescence 635 nm, higher = more signal;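 also: score merges spot fluorescence intensity with its signal-to-noise ratio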
[2] = probe aDKK1 binding to arrayed compounds – biochemical, biotinylated probe, 635/667 nm fluorescence, primary screen (AID 1099); conditions: small-molecule microarray, higher = more signal;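 also: score merges 667nm spot fluorescence with signal to noise across triplicate slides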
[3] = probe aCHRDL2 binding to arrayed compounds – biochemical, biotinylated probe, 635/667 nm fluorescence, primary screen (AID 1100); conditions: small-molecule microarray, higher = more signal
[4] = change in splice reporter luminescence, either direction, cell-based, HEK293, spliceosome inhibition project, primary screen (AID 1101); conditions: HEK293 splicing luciferase reporter, 24 h, higher = more signal, called active from +8 up or from −8 down;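 also: HEK293 cells carrying a splicing-competent luciferase reporter gene; test concentration not given here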
[5] = target: Fibroblast growth factor 10 (Homo sapiens) (UniProt O15520); assay: compounds binding fibroblast growth factor 10 – biochemical, small-molecule microarray, 635 nm fluorescence, primary screen (AID 1102); conditions: FGF10 binding, fluorescence 635 nm, higher = more signal
Chain of Fibroblast growth factor 10 (Homo sapiens) (O15520 whole entry, looked up): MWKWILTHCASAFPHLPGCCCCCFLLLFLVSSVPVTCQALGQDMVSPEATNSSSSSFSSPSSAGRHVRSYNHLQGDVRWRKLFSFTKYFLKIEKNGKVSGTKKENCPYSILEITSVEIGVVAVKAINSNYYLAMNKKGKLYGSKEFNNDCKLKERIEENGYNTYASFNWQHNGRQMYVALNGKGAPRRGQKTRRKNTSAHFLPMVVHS

[6] = system: glycogen synthase kinase-3 (GSK3A per assay name; protocol says GSK3B); assay: compounds binding glycogen synthase kinase-3 – biochemical, small-molecule microarray, 635 nm fluorescence, GSK3A, primary screen (AID 1103); conditions: fluorescence 635 nm, higher = more signal; also: the record names both GSK3A and GSK3B
[7] = target: Epidermal growth factor receptor (Homo sapiens) (UniProt P00533); assay: compounds binding epidermal growth factor receptor – biochemical, small-molecule microarray, 635 nm fluorescence, primary screen (AID 1104); conditions: EGFR binding, higher = more signal;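 also: score merges 667 nm emission intensity with spot signal to noise over triplicate slides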
Chain of Epidermal growth factor receptor (Homo sapiens) (P00533 whole entry, looked up): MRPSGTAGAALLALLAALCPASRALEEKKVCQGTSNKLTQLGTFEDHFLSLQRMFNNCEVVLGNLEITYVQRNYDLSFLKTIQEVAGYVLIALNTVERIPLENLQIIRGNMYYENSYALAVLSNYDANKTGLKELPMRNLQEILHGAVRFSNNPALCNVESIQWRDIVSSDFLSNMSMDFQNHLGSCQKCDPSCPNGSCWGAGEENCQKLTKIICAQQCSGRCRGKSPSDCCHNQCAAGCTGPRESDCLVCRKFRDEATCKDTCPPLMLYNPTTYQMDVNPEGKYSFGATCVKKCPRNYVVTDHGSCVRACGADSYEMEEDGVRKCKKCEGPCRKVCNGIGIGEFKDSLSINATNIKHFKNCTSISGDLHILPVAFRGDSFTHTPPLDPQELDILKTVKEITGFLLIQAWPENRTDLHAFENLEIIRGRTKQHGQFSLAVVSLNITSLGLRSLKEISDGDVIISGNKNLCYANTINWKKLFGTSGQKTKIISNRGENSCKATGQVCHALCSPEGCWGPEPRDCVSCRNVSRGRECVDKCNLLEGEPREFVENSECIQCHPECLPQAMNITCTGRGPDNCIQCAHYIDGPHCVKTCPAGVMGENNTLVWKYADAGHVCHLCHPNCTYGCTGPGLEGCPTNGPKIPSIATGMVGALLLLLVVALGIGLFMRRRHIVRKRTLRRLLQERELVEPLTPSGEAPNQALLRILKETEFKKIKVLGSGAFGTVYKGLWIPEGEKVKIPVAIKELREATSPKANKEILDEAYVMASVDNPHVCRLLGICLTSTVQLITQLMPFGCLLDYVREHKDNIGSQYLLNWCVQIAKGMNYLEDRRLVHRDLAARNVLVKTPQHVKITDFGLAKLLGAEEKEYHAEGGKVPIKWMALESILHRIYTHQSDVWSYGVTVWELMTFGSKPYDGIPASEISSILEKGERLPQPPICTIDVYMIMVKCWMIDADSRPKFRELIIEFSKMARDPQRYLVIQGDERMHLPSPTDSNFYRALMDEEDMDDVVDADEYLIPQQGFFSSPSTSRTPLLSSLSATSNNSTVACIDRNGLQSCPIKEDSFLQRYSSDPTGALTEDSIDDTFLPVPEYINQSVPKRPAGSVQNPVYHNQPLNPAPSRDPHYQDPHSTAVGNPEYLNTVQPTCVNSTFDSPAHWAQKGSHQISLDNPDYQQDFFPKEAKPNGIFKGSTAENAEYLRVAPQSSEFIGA

[8] = target: Follistatin-related protein 3 (Homo sapiens) (UniProt O95633); assay: compounds binding follistatin-related protein 3 – biochemical, small-molecule microarray, 635 nm fluorescence, primary screen (AID 1105); conditions: FSTL3 binding, higher = more signal;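 also: score merges emission near 667 nm and signal to noise per printed spot across three slides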
Chain of Follistatin-related protein 3 (Homo sapiens) (O95633 whole entry, looked up): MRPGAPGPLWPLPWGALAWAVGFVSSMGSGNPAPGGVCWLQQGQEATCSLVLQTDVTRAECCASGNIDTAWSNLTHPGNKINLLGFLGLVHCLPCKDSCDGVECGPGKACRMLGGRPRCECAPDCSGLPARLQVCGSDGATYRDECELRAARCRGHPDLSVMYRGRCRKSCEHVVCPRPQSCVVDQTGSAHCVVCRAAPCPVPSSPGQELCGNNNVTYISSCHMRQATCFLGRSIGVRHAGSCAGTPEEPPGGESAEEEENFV

[9] = target: Dickkopf-related protein 1 (Homo sapiens) (UniProt O94907); assay: small molecules binding DKK1 protein – biochemical, small-molecule microarray, 635 nm fluorescence scan, primary screen (AID 1106); conditions: higher = more signal;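 also: score merges emission near 667 nm with signal to noise over three replicate slides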
Chain of Dickkopf-related protein 1 (Homo sapiens) (O94907 whole entry, looked up): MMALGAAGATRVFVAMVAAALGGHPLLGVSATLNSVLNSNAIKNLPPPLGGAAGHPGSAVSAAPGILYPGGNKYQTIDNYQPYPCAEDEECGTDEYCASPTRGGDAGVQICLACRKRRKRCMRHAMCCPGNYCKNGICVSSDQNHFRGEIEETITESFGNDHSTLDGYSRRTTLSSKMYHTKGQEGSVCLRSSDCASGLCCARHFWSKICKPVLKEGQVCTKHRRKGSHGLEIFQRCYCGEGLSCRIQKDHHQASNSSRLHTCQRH

[10] = system: Inhibin beta A chain (activin A); assay: small molecules binding activin A – biochemical, small-molecule microarray, 635 nm fluorescence scan, primary screen (AID 1107); conditions: INHBA, higher = more signal;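 also: mouse activin A protein probed at 4.33 µg/mL on printed slides; score merges bound-protein fluorescence near 667 nm with spot signal-to-noise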
[11] = system: Human papillomavirus type 1a protein E7 (residues 44-93); assay: small molecules binding HPV E7 44-93 – biochemical, small-molecule microarray, residues 44-93, 635 nm fluorescence, primary screen (AID 1108); conditions: fluorescence 635 nm, higher = more signal;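 also: E7 fragment applied at 1 µg/mL in TBST for 1 h at 4 C; score combines spot fluorescence with its signal to noise ratio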
[12] = hepatitis C replication reporter changes, two-sided – Huh7 cells, luciferase reporter, HCV replication inhibitor project, primary screen (AID 1109); conditions: Huh7 HCV replicon luciferase reporter, 48 h; higher = more signal;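 also: huh7 hepatoma cells harbouring a luciferase neomycin HCV replicon reporter; luciferase luminescence as measure of HCV replicon replication; test concentration not given here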
[13] = target: Left-right determination factor 2 (Homo sapiens) (UniProt O00292); assay: small molecules binding LEFTY2 protein – biochemical, small-molecule microarray, 635 nm fluorescence scan, primary screen (AID 1110); conditions: higher = more signal
Chain of Left-right determination factor 2 (Homo sapiens) (O00292 whole entry, looked up): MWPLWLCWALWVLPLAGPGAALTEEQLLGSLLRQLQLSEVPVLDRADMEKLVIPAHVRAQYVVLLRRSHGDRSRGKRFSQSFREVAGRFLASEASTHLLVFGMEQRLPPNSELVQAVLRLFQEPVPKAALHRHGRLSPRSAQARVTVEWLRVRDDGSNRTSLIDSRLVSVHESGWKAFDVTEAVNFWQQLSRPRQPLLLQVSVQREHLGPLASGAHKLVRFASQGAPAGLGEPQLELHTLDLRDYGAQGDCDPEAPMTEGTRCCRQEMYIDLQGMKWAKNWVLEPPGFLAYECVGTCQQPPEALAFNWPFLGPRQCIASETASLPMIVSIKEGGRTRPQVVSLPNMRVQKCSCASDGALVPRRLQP

[14] = target: Calmodulin-1 (Homo sapiens) (UniProt P0DP23); assay: small molecules binding calmodulin-1 with EGTA – biochemical, small-molecule microarray, Cy5-labelled CALM1, profiling panel (AID 1111); conditions: Cy5-CALM1 binding fluorescence, higher = more signal;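 also: labelled calmodulin applied in Tris saline Tween buffer holding calcium plus EGTA and DTT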
[15] = target: Calmodulin-1 (Homo sapiens) (UniProt P0DP23); assay: small molecules binding Ca-loaded calmodulin-1 – biochemical, small-molecule microarray, Cy5-labelled CALM1, plus calcium, artefact control for SMM control-protein annotation, profiling panel (AID 1112); conditions: Cy5-CALM1 binding fluorescence, higher = more signal;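 also: score merges spot fluorescence with signal to noise from triplicate slides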
[16] = probe aWnt5a binding to arrayed compounds – biochemical, biotinylated probe, 635/667 nm fluorescence, primary screen (AID 1113); conditions: small-molecule microarray, higher = more signal;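 also: score merges 667 nm fluorescence intensity with signal-to-noise per printed feature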
[17] = probe aShh binding to arrayed compounds – biochemical, biotinylated probe, 635/667 nm fluorescence, primary screen (AID 1114); conditions: small-molecule microarray, higher = more signal;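 also: probe is biotin-labelled aShh protein from a stem cell growth factor screen; measures binding of labelled protein to compounds printed on the slide; score merges feature fluorescence at 667 nm with signal-to-noise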
[18] = probe aNog binding to arrayed compounds – biochemical, biotinylated probe, 635/667 nm fluorescence, primary screen (AID 1115); conditions: small-molecule microarray, higher = more signal;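 also: probe is biotinylated aNog protein used at 0.15 µg/mL for 1 h at 4 C; z-score combines 667 nm fluorescence of each spot with its signal to noise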
[19] = target: Torsin-1A-interacting protein 1 (Homo sapiens) (UniProt Q5JTV8); assay: compound microarray binding of lysate hLAP1 – cell lysate, small-molecule microarray, COS7 lysate, 635/667 nm fluorescence, primary screen (AID 1116); conditions: 635 nm fluorescence, higher = more signal
Chain of Torsin-1A-interacting protein 1 (Homo sapiens) (Q5JTV8 whole entry, looked up): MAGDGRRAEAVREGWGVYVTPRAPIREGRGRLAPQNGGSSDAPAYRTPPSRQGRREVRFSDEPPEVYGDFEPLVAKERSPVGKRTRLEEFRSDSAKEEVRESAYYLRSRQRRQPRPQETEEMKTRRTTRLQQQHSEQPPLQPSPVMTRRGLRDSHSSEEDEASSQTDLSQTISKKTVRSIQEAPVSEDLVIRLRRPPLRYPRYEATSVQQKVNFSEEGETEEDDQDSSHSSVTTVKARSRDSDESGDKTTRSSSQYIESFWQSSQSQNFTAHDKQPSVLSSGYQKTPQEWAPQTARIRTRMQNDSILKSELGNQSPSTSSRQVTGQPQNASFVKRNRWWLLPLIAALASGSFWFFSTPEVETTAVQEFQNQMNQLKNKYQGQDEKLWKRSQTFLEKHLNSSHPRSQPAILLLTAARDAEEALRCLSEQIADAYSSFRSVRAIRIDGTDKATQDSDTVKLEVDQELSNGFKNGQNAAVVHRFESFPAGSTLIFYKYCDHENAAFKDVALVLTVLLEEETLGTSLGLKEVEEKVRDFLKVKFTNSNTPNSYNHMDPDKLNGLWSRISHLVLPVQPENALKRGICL

[20] = target: Alpha-bungarotoxin (Bungarus multicinctus) (UniProt P60615); assay: compounds binding labelled alpha-BTX control protein – biochemical, small-molecule microarray, Alexa647 label, 635/667 nm fluorescence, artefact control for SMM control protein annotation, profiling panel (AID 1117); conditions: alpha-BTX-A647 binding fluorescence, higher = more signal
Chain of Alpha-bungarotoxin (Bungarus multicinctus) (P60615 whole entry, looked up): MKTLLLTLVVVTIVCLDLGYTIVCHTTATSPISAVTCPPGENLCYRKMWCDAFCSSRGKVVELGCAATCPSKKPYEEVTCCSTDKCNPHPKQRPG

SMILES | composite z-score [1] | composite z-score [2] | composite z-score [3] | z-score [4] | composite z-score [5] | composite z-score [6] | composite z-score [7] | composite z-score [8] | composite z-score [9] | composite z-score [10] | composite z-score [11] | z-score [12] | composite z-score [13] | composite z-score [14] | composite z-score [15] | composite z-score [16] | composite z-score [17] | composite z-score [18] | composite z-score [19] | composite z-score [20]
CC(C)N1CC=CC23O[C@@H]4C=CCCOC(=O)C4[C@H]2C(=O)N(CCCCCCO)[C@@H]3C1=O (stereo not given in full) | 0.627 | -0.201 | 0.587 | 1.59 (inactive) | -1.03 | -1.13 | -1.13 | -1.22 | -1.59 | 0.12 | -0.558 | -0.845 | -1.39 | -0.0847 | 0.749 | -0.252 | -0.221 | 0.0432 | -0.423 | -0.866
CC(C)C[C@@H]1NC(=O)[C@H]2C[C@@H](C(=O)NCCCCCCN(C)C)[C@@H](c3cccc(OCCO)c3)N2C1=O | 1.5 | 0.346 | 0.124 | -0.152 (inactive) | 1.01 | 1.21 | 0.317 | 1.35 | 1.74 | 1.1 | 1.24 | 0.35 | 1.38 | -2.44 | -1.26 | -0.0792 | 0.108 | -0.216 | 2.04 | 1.61
C=COC[C@H]1CN2[C@@H](CC[C@@H](C)[C@@H]2c2ccc(Br)cc2)C(=O)O1 | 0.729 | -0.41 | -0.601 | -1.09 (inactive) | 0.273 | 0.665 | 0.498 | 0.694 | 0.928 | 0.611 | 0.864 | 0.924 | 0.792 | 0.537 | -0.092 | -0.176 | -0.304 | -0.0286 | -0.415 | 0.166
O=C1[C@H]2[C@H]3[C@H](O)[C@H](O)CC(=NOCc4ccccc4)[C@H]3CC[C@H]2C(=O)N1c1ccc(F)cc1F | -0.183 | -0.268 | -0.675 | -0.772 (inactive) | 0.266 | 0.167 | 0.534 | -0.0913 | 0.0949 | -0.364 | -0.642 | 0.473 | 0.349 | -0.251 | -0.349 | -0.123 | -0.339 | -0.47 | -0.273 | -0.0546
COC(=O)[C@H](C)NC(=O)CCC1CC(OC(=O)NCCc2ccc(F)cc2)CC2(CCCC(COC(=O)NCC(c3ccccc3)c3ccccc3)O2)O1 (stereo not given in full) | 0.713 | -0.389 | -0.498 | -0.527 (inactive) | 0.377 | 0.756 | 0.384 | 0.691 | 0.457 | -0.0097 | 1.39 | -0.375 | 0.386 | 0.084 | -0.443 | -0.124 | 0.0062 | -0.152 | 0.516 | 0.853
NCCCCCNC(=O)[C@@H]1C[C@@H]2C(=O)N3CCC[C@H]3C(=O)N2[C@@H]1c1cccc(OCCO)c1 | 0.963 | 1.61 | 0.948 | -0.298 (inactive) | 0.506 | 0.821 | 0.515 | 0.984 | 1.17 | 1.63 | 0.933 | -1.03 | 0.781 | 1.38 | 0.929 | 0.0024 | 0.315 | 1.55 | 1.72 | 0.482
O=C1[C@H]2[C@H]3[C@H](O)[C@H](O)CC(=NO[C@@H]4O[C@H](CO)[C@@H](O)[C@H](O)[C@H]4O)[C@@H]3CC[C@H]2C(=O)N1c1ccc(F)cc1F | 0.406 | -0.157 | -0.445 | -0.244 (inactive) | 0.794 | 0.703 | 0.541 | 0.608 | 0.451 | -0.114 | 0.343 | 0.434 | 0.428 | -0.364 | -0.561 | -0.12 | 0.284 | -0.349 | 0.467 | 0.161
CC(C)CON=C1C[C@@H](O)[C@@H](O)[C@@H]2[C@@H]3C(=O)N(C[C@@H]4CCCO4)C(=O)[C@@H]3CC[C@H]12 | 0.651 | -0.273 | -0.356 | 0.132 (inactive) | 0.505 | 0.33 | 0.265 | 0.417 | 0.24 | 0.07 | 0.595 | 0.392 | 0.781 | 0.0832 | 0.0249 | -0.178 | -0.345 | -0.074 | 0.241 | 0.0141
COCCCNC(=O)[C@]1(CCC(=O)OC(C)(C)C)N=C(c2ccc(OCCCO)cc2)O[C@@H]1c1ccccc1N=[N+]=[N-] | 1.31 | 0.314 | 0.999 | -1.14 (inactive) | 1.29 | 1.33 | 0.287 | 1.06 | 0.0998 | 0.772 | 1.45 | 0.971 | 0.197 | 1.88 | 0.671 | 0.183 | 0.0948 | 1.56 | 1.21 | 1.64
COc1ccc(O[C@H]2C=C[C@@H](c3ccccc3)O[C@@H]2COC(=O)CCC(C)=NO[C@H](C)c2cn([C@@H]3COC[C@H]3O)nn2)cc1 | 0.716 | -0.226 | -0.791 | -1.25 (inactive) | 0.39 | 0.387 | 0.562 | 0.706 | 0.583 | -0.298 | 0.765 | -2.82 | 0.51 | -0.121 | -0.686 | -0.119 | 0.0062 | -0.185 | 0.68 | 1.19
COC(=O)[C@@]1(Cc2ccc(OC)cc2)[C@H]2c3cc(C(=O)N4CCCC4)n(Cc4cc(F)c(F)c(F)c4)c3C[C@H]2CN1C(=O)c1ccccc1 | 1.08 | 2.47 | 1.59 | -1.28 (inactive) | 1.15 | 1.3 | 1.12 | 1.32 | -0.279 | 0.835 | 1.37 | 0.323 | 0.342 | 2.69 | 1.59 | 1.11 | 2.22 | 1.07 | 1.52 | 2.06
